From PubChem
HepG2 viability: qHTS for Inhibitors of TGF-b: Cytotox Counterscreen. HepG2 CAGA-GFP viability, ATP luminescence, 18 h. Potency, µM (top dose mostly 46.1 µM), without a hit: at the highest dose activity change, negative = cytotoxicity, usual class: cytotoxic. hit rate 0.76% among 410,000
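CellTiter-Glo luminescence gave cytotoxicity after 18 hours at 37 degrees C. The cells were HepG2 CAGA-GFP in 1% FBS DMEM, stimulated with 500 pg/mL TGF-beta after compound addition. %Activity was normalised to no-cell wells (complete cell-killing) and DMSO (no toxicity), and curves were fitted and classified.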
TGFb SMAD3 inh: qHTS for Inhibitors of TGF-b; HepG2 CAGA-GFP TGF-b/SMAD3 reporter, GFP fluorescence, 18 h; TGF-beta stimulated, 500 pg/mL final; Potency, µM (series often up to 46.1 µM), for the others: at the top dose activity, negative = inhibition, hits mostly inhibitors; hit rate 1.2% among 410,000; note: % is set by controls: 0 for no effect and ±100 for the full control effect; nearly all actives have a fitted effect of over 65% in size
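HEPG2 CAGA-GFP cells (1000/well, DMEM with 1% FBS) were pre-incubated 2 h at 37 degrees C, given compound by pin tool, then stimulated with TGF-beta at 500 pg/mL final for 18 h before per-cell GFP fluorescence imaging.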
DT40 TDP1 CPT: qHTS for Inhibitors of human tyrosyl-DNA phosphodiesterase 1 (TDP1): qHTS in cells in presence of CPT | chicken DT40 Tdp1-/-;hTDP1 cells + 20 nM CPT, ATP luminescence, 48 h | Potency, µM (titrated, usually from 46.2 µM), for inactives: top-dose activity change, negative = growth inhibition, hits mostly inhibitors | hit rate 12% among 420,000 | AID 686979, 2013; note: % is set by controls: 0 for no effect and ±100 for the full control effect; nearly all actives have a fitted effect of over 55% in size
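Chicken DT40 Tdp1-/- cells complemented with human TDP1, 400 cells/well, exposed to compounds plus 20 nM camptothecin for at least 48 h at 37 C; viability read as ATP content by CellTiter-Glo luminescence.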
DT40 TDP1 no CPT: qHTS for Inhibitors of human tyrosyl-DNA phosphodiesterase 1 (TDP1): qHTS in cells in absence of CPT | DT40 Tdp1-/- hTDP1 cells, no CPT, ATP luminescence, 48 h | Potency, µM (top dose mostly 46.2 µM), for inactives: at the highest dose activity change, negative = growth inhibition, actives largely listed as inhibitors | hit rate 15% among 420,000; note: % is set by controls: 0 for no effect and ±100 for the full control effect; nearly all actives have a fitted effect of over 55% in size
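A cellular qHTS used chicken DT40 cells lacking endogenous Tdp1 but carrying stably transfected human TDP1. Compounds were applied without camptothecin, and cell growth kinetics were judged by ATP-dependent luminescence after ≥48 hr.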
ATXN2 expr inh: Primary qHTS for Inhibitors of ATXN expression; HEK-293 ATXN2-luciferase reporter, luminescence, 24 h; hit rate 0.72% among 360,000; Potency, µM (series often up to 57 µM), without a hit: top-dose activity change, negative = inhibition, hits mostly inhibitors; note: % is set by controls: 0 for no effect and ±100 for the full control effect; nearly all actives have a fitted effect of over 55% in size
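qHTS (up to 57 uM final) was run with 24 h compound exposure of reporter cells at 37 °C. Each well was multiplexed: SteadyGlo luminescence measured ATXN2-luciferase expression after a fluorogenic Gly-Phe-AFC viability readout (25 uM final).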
S2 tox: Viability Counterscreen for Primary qHTS for Inhibitors of ATXN expression; Potency, µM (titrated, usually from 56.7 µM), most hits filed as cytotoxic; hit rate 0.49% among 400,000; S2 cells (HEK-293 line with an ATXN2-luciferase reporter) viability, CellTiter-Fluor protease fluorescence, 24 h; note: nearly all actives have a fitted effect of over 40% in size
Numbers without * were called inactive; ! = not active in a repeat; [ ] = dose if it differs, or a comment. In the library only some 17% were active in any assay of this set; here they are far more common. Calls come from the whole dose curve; as a rule, active = well fitted curve in the direction sought with a large enough effect; inconclusive = small, poorly fitted or top-dose-only effect, or another doubt; inactive = no such curve, though single readings can be large; an effect the other way counts as inactive or inconclusive. Potency is the fitted concentration of half-maximal effect.

For COC(=O)c1sccc1NC(=O)c1cccc(OC)c1 the results were HepG2 viability -0.2%, TGFb SMAD3 inh 6.0%, DT40 TDP1 CPT inconclusive, DT40 TDP1 no CPT 20.6µM*, ATXN2 expr inh 3.3% and S2 tox inactive.
`O=C(CSC1=Nc2ccccc2C2CC=NN12)Nc1ccc(F)c(F)c1F` (stereo not given) gave HepG2 viability -16.2%, TGFb SMAD3 inh 0.0%, DT40 TDP1 CPT inconclusive, DT40 TDP1 no CPT 5.4%, ATXN2 expr inh -8.2% and S2 tox inactive.
`O=C(COC(=O)CC1CC2CCC1C2)Nc1cccc(S(=O)(=O)NC2=NCCCCC2)c1` (stereo not given) gave HepG2 viability 15.6%, TGFb SMAD3 inh 1.1%, DT40 TDP1 CPT inconclusive, DT40 TDP1 no CPT 29.1µM*, ATXN2 expr inh 4.3% and S2 tox inactive.
For CCn1c(=O)n(CC)c2cc(N3CCCC3)c(NC(=O)c3ccc(OC)c(Br)c3)cc21 the results were HepG2 viability -45.8%, TGFb SMAD3 inh 11.6%, DT40 TDP1 CPT 16.4µM*, DT40 TDP1 no CPT 11.6µM* and S2 tox inconclusive.
Screening Cc1ccc(S(=O)(=O)NCCc2nnc3ccc(SCc4ccccc4C)nn23)cc1 returned HepG2 viability -4.3%, TGFb SMAD3 inh 17.6%, DT40 TDP1 CPT 16.4µM* and DT40 TDP1 no CPT 16.4µM*.
`COc1ccccc1N1CCN(S(=O)(=O)c2c(C)sc3ncn(CC(=O)Nc4ccc(C(F)(F)F)cc4)c(=O)c23)CC1` gave HepG2 viability 1.5%, TGFb SMAD3 inh -0.3%, DT40 TDP1 CPT 16.4µM*, DT40 TDP1 no CPT inconclusive, ATXN2 expr inh 12.2% and S2 tox inconclusive.
O=c1c(-c2cccnc2)nc2ccccc2n1C(c1ccccn1)c1nc2ccccc2[nH]1 (stereo not given) was read as DT40 TDP1 CPT inconclusive and DT40 TDP1 no CPT -28.4%.
CN1c2cc(Cl)ccc2-c2nc(SCC(=O)Nc3ccc(F)cc3F)ncc2S1(=O)=O was read as HepG2 viability -18.1%, TGFb SMAD3 inh -2.1%, DT40 TDP1 CPT 23.1µM*, DT40 TDP1 no CPT 16.4µM*, ATXN2 expr inh -20.2% and S2 tox inactive.
Screening O=C(NCC1Cc2cccc(-c3cnccn3)c2O1)C1COc2ccccc2O1 (stereo not given) returned DT40 TDP1 CPT 9.5%, DT40 TDP1 no CPT -18.8% and S2 tox inactive.
O=C(NN/C(=N/S(=O)(=O)c1ccc(Cl)cc1)c1ccccc1)c1ccc(O)cc1 was read as HepG2 viability -4.5%, TGFb SMAD3 inh 16.6%, DT40 TDP1 CPT 4.0%, DT40 TDP1 no CPT -0.8%, ATXN2 expr inh 20.6% and S2 tox inactive.
Screening Cc1ccc(C(=O)O)cc1N1C(=O)c2cccc3c([N+](=O)[O-])ccc(c23)C1=O returned HepG2 viability -11.5%, TGFb SMAD3 inh inconclusive, DT40 TDP1 CPT 6.51µM*, DT40 TDP1 no CPT 6.51µM* and ATXN2 expr inh inconclusive.
`CCCC1CCc2c(sc(NC(=O)OCC)c2C#N)C1` (stereo not given) gave HepG2 viability -9.7%, TGFb SMAD3 inh 12.0%, DT40 TDP1 CPT 14.6µM*, DT40 TDP1 no CPT 23.1µM*, ATXN2 expr inh -1.8% and S2 tox inactive.
`O=C1[C@H]2[C@H](C=CC[C@H]2C(=O)N2CCN(c3ccccc3)CC2)CCN1Cc1ccc(Cl)c(Cl)c1` gave HepG2 viability -12.8%, TGFb SMAD3 inh 10µM*!, DT40 TDP1 CPT 16.4µM*, DT40 TDP1 no CPT 18.4µM*, ATXN2 expr inh inconclusive and S2 tox inconclusive.
Screening O=C(CN1C(=O)CC(c2ccc(F)cc2)=Nc2ccccc21)NCc1ccccc1Cl returned HepG2 viability -61.0%, TGFb SMAD3 inh inconclusive, DT40 TDP1 CPT inconclusive, DT40 TDP1 no CPT 25.9µM*, ATXN2 expr inh 3.3% and S2 tox inactive.
Screening COc1ccc(C2=NO[C@@H]3C(=O)N(c4cccc(C)c4C)C(=O)[C@H]23)cc1OC returned HepG2 viability 12.2%, TGFb SMAD3 inh -6.9%, DT40 TDP1 CPT 1.2%, DT40 TDP1 no CPT -12.1%, ATXN2 expr inh -2.2% and S2 tox inconclusive.
`Cc1nn(S(=O)(=O)c2ccccc2)c(C)c1S(=O)(=O)N1CCOCC1` gave HepG2 viability 11.5%, TGFb SMAD3 inh -2.3%, DT40 TDP1 CPT -8.1%, DT40 TDP1 no CPT -3.6%, ATXN2 expr inh 28.5% and S2 tox inactive.
For COc1ccc(C(=O)Nc2nc3ccccc3s2)c(OC)c1 the results were HepG2 viability 17.8µM*, TGFb SMAD3 inh 12.0%, DT40 TDP1 CPT inconclusive, DT40 TDP1 no CPT 20.6µM*, ATXN2 expr inh 0.794µM* and S2 tox inactive.
For COc1ccc(-c2cn3nc(N4CCCC(C(=O)Nc5ccccc5OC)C4)sc3n2)cc1 (stereo not given) the results were HepG2 viability -6.0%, TGFb SMAD3 inh inconclusive, DT40 TDP1 CPT 14.6µM* and DT40 TDP1 no CPT 16.4µM*.
Cn1cnnc1SC1c2cccc3cccc(c23)C1NS(=O)(=O)c1ccccc1 (stereo not given) was read as HepG2 viability 4.1%, TGFb SMAD3 inh -20.8%, DT40 TDP1 CPT 4.9%, DT40 TDP1 no CPT -4.1%, ATXN2 expr inh 2.3% and S2 tox inactive.
`CCOc1ccc(NC(=S)N2CCCN(Cc3cccc(Cl)c3)C2)cc1` gave HepG2 viability -8.9%, TGFb SMAD3 inh -20.6%, DT40 TDP1 CPT inconclusive, DT40 TDP1 no CPT inconclusive, ATXN2 expr inh 0.0% and S2 tox inactive.
Screening O=C(CCNS(=O)(=O)c1ccc2nsnc2c1)N1CCN(c2ccncc2)CC1 returned HepG2 viability -13.2%, TGFb SMAD3 inh 8.4%, DT40 TDP1 CPT inconclusive, DT40 TDP1 no CPT 16.4µM*, ATXN2 expr inh 7.4% and S2 tox inactive.
O=c1c2sc3nc(N4CCOCC4)c4c(c3c2ncn1-c1ccccc1)CCCC4 was read as HepG2 viability -23.2%, TGFb SMAD3 inh -5.5%, DT40 TDP1 CPT inconclusive, DT40 TDP1 no CPT inconclusive, ATXN2 expr inh -8.4% and S2 tox inactive.
For COc1ccc2c(c1)[C@H]1[C@H](CO2)[C@H](c2ccccc2)[C@]2(C)C(=O)Nc3cc(OC)c(OC)cc3C(=O)N12 the results were HepG2 viability -14.4%, TGFb SMAD3 inh -30.7%, DT40 TDP1 CPT inconclusive, DT40 TDP1 no CPT 20.6µM*, ATXN2 expr inh 2.9% and S2 tox inactive.
